Measurements published in the supplement of paper PMC11732987, “Enantioselective OTUD7B fragment discovery through chemoproteomics screening and high-throughput optimisation” (Communications Chemistry, 2025).

How the values were obtained:
Test in all cases: log2 ratio of Biotin-Ahx-Ub-VS probe labelling (fragment/DMSO); higher = less target engagement (more negative = stronger competition), active = hit call of the paper (q ≤ 0.05, log2 ratio ≤ -1)
Conditions in all cases: compound concentration: 200 uM; treatment time: 3 h
[1] = molecular target: T1, USP42 (UniProt Q9H9J4)
T1 sequence (whole entry): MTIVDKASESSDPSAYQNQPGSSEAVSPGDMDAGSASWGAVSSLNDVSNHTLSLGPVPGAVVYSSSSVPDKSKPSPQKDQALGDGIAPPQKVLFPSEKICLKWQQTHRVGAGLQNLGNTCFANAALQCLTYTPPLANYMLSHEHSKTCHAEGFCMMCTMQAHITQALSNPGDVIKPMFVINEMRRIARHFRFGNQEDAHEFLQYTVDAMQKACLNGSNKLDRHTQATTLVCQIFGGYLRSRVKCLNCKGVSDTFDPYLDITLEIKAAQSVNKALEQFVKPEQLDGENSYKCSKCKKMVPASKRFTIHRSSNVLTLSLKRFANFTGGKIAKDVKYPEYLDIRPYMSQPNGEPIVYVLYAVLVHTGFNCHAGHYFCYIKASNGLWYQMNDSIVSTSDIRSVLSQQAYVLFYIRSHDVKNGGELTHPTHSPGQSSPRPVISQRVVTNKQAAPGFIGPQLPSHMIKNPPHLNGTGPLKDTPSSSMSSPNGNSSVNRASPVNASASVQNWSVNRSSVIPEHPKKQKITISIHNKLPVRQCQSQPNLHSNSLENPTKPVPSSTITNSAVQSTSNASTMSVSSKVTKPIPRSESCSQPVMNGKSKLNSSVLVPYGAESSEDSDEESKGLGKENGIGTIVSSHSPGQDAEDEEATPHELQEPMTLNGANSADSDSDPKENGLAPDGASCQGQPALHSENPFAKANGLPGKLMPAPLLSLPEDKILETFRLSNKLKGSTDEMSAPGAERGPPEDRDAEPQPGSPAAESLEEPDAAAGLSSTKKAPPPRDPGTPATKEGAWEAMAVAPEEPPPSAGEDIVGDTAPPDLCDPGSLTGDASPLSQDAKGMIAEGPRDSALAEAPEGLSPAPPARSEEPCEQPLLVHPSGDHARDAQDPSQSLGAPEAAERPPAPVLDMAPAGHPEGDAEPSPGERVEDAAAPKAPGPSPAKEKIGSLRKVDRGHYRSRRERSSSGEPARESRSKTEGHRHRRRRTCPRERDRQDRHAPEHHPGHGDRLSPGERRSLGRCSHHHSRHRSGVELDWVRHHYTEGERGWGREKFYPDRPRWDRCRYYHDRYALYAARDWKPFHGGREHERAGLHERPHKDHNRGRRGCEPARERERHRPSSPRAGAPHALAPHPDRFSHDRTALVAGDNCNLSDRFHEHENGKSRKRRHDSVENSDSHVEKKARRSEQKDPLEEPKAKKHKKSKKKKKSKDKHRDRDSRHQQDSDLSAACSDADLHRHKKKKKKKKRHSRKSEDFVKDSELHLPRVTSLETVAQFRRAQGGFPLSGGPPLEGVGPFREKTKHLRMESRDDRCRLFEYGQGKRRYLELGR
Procedure, shortened: (§1)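 Each value is an average log2 ratio of fragment to vehicle, tested by unpaired t-test. The underlying Spectronaut label-free quantities were global-median-normalised, and only proteins with ≥2 unique peptides were included. Triplicate HEK293T lysate samples (495 µg) were exposed to fragment at 200 µM or vehicle for 3 h, then to Biotin-Ahx-Ub-VS at 0.5 µM final for 1 h, before NeutrAvidin enrichment of labelled DUBs, LysC and trypsin digestion, and diaPASEF LC-MS/MS.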

[2] = molecular target: USP46 (UniProt P62068)
Procedure, shortened: as §1

[3] = molecular target: T2, USP47 (UniProt Q96K76)
T2 sequence (whole entry): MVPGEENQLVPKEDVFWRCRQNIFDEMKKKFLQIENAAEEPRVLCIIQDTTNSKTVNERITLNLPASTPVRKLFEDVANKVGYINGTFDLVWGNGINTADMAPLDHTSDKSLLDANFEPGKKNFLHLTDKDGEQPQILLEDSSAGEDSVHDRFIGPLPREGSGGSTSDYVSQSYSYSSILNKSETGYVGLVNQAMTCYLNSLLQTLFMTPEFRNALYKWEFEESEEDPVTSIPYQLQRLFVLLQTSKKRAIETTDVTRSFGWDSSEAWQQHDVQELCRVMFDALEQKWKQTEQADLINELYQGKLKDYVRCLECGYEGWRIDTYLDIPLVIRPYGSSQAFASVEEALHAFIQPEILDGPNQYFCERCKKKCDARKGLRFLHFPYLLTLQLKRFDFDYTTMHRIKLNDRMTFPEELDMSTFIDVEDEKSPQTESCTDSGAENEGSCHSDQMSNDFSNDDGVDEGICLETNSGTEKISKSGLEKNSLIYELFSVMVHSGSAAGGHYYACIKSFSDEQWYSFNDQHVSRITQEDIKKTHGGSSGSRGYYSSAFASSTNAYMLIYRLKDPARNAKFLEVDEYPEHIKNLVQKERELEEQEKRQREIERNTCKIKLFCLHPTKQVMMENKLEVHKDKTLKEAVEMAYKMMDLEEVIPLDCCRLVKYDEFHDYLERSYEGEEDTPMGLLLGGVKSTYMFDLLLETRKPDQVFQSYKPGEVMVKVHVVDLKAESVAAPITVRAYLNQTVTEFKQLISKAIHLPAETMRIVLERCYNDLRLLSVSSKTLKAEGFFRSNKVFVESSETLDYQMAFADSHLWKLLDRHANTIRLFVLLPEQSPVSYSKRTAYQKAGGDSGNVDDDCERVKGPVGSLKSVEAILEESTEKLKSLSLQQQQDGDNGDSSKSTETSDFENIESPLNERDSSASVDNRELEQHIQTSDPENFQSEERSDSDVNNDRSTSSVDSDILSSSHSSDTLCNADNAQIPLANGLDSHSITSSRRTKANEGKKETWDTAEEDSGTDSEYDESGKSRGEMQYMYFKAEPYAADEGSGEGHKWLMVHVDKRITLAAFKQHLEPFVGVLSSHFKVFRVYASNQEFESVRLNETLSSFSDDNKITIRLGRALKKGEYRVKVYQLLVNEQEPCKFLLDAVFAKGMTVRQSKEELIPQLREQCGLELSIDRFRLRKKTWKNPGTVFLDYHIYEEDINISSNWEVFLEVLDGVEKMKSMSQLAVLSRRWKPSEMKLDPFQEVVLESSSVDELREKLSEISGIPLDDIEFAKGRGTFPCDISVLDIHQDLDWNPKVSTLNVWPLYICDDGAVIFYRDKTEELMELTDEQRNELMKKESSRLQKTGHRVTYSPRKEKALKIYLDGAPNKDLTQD
Procedure, shortened: as §1

[4] = molecular target: T3, USP48 (UniProt Q86UV5)
T3 sequence (whole entry): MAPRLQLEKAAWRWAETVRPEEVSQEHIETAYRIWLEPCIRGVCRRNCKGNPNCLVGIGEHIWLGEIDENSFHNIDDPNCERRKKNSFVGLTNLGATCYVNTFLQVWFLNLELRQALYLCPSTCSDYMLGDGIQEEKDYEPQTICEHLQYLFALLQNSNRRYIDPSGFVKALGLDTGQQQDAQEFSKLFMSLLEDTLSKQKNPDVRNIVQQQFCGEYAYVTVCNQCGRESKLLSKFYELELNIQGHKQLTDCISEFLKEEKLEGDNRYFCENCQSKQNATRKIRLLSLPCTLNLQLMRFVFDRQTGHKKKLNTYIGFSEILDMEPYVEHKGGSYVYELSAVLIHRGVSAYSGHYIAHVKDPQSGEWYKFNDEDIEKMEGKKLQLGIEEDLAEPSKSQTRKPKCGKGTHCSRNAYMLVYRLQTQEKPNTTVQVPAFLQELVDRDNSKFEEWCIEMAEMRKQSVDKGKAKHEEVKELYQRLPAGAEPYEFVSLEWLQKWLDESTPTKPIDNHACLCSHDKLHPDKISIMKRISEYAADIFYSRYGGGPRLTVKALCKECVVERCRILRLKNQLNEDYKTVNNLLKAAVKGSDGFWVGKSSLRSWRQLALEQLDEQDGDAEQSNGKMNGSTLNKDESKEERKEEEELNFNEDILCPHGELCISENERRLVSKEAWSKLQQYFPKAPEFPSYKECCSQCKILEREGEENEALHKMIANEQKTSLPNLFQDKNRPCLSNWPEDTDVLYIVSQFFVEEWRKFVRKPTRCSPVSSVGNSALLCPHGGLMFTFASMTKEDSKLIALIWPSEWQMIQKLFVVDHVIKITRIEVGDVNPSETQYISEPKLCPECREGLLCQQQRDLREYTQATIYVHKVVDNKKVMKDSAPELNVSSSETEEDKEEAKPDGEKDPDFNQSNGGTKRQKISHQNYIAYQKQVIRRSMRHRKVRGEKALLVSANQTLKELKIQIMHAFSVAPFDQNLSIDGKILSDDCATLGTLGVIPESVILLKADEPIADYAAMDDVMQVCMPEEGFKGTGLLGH
Procedure, shortened: as §1

[5] = molecular target: T4, USP5 (UniProt P45974)
T4 sequence (whole entry): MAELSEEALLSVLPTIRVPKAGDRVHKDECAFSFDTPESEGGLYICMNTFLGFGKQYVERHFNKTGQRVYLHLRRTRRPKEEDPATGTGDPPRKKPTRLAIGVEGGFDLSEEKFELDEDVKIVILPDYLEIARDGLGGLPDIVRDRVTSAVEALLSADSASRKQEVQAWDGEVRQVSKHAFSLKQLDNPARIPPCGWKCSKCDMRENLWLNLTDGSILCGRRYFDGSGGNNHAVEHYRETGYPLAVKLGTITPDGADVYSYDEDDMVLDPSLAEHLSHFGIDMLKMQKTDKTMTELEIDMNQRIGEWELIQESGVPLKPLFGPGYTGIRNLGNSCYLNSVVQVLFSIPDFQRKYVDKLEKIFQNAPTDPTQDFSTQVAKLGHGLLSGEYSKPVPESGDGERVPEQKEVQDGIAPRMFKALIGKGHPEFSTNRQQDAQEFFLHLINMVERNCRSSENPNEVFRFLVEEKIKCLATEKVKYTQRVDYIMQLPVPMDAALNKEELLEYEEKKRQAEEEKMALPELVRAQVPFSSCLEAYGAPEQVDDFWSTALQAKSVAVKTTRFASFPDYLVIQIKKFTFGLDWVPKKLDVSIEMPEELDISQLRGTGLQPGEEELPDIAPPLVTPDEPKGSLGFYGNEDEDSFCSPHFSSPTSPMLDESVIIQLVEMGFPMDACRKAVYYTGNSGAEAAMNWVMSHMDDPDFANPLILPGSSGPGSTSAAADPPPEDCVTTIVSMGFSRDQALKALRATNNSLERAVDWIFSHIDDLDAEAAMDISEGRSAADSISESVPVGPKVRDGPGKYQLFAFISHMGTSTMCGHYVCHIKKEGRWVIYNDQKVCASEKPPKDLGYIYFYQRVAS
Procedure, shortened: as §1

[6] = molecular target: USP54 (UniProt Q70EL1)
Procedure, shortened: as §1

[7] = molecular target: USP7 (UniProt Q93009)
Procedure, shortened: as §1

[8] = molecular target: T5, USP8 (UniProt P40818)
T5 sequence (whole entry): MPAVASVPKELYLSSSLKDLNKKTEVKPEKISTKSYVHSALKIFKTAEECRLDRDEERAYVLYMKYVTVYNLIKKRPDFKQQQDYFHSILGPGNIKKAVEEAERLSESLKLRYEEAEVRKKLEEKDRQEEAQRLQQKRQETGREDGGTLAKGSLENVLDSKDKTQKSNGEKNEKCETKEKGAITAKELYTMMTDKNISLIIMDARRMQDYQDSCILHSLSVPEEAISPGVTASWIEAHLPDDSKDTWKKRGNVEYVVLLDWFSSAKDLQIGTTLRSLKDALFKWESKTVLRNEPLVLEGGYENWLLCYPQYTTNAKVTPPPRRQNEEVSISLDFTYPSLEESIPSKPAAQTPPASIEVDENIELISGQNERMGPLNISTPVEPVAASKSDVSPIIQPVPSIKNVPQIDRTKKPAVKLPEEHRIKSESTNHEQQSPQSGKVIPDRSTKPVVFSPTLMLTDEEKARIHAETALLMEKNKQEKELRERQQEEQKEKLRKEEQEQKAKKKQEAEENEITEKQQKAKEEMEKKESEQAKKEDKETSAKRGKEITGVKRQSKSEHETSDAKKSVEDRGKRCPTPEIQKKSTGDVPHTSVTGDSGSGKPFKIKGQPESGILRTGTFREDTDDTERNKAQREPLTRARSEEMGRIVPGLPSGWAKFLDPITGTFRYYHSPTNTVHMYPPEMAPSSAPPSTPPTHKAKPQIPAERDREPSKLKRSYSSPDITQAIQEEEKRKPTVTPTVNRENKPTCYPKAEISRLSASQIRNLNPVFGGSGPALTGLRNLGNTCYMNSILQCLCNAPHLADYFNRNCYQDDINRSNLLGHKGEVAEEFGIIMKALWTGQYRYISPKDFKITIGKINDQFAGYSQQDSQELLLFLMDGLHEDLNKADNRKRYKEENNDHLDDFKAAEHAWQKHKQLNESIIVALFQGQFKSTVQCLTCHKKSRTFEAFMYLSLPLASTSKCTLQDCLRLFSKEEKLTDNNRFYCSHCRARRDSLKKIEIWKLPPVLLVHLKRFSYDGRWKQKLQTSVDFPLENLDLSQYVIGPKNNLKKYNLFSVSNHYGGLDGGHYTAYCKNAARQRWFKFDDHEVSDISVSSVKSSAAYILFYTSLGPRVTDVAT
Procedure, shortened: as §1

[9] = molecular target: USP9X (UniProt Q93008)
Procedure, shortened: as §1

[10] = molecular target: UniProt O00487
Procedure, shortened: as §1

Measured: log2 ratio of Biotin-Ahx-Ub-VS probe labelling

Chain of USP7 (Q93009 whole entry, looked up): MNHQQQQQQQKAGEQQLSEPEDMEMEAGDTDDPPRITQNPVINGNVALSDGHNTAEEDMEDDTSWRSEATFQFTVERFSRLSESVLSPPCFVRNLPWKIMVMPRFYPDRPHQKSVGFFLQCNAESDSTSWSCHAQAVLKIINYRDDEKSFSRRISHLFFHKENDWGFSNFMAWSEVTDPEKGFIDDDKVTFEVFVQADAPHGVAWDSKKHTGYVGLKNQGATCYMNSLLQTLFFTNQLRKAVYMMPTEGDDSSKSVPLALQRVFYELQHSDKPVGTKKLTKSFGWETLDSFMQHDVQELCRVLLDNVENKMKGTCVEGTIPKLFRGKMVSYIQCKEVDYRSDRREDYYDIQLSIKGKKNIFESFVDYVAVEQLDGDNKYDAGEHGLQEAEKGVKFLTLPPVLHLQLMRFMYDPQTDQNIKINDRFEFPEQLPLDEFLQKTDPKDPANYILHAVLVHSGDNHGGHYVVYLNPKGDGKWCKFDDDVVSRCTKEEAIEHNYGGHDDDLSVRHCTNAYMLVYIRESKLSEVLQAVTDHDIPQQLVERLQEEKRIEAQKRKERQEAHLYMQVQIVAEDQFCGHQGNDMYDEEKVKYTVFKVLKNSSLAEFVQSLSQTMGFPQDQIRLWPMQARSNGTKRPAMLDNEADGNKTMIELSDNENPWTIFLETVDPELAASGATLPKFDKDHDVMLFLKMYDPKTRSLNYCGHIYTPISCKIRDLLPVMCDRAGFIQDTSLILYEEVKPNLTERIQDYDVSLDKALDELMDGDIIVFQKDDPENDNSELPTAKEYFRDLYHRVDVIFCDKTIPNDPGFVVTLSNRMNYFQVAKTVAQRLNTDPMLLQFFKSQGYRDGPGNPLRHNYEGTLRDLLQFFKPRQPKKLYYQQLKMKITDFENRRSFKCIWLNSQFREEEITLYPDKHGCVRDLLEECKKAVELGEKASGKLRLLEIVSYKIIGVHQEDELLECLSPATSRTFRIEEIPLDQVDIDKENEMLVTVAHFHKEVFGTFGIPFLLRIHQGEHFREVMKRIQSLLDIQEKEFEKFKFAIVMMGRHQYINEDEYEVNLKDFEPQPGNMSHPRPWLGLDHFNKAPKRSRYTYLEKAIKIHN
Chain of USP9X (Q93008 whole entry): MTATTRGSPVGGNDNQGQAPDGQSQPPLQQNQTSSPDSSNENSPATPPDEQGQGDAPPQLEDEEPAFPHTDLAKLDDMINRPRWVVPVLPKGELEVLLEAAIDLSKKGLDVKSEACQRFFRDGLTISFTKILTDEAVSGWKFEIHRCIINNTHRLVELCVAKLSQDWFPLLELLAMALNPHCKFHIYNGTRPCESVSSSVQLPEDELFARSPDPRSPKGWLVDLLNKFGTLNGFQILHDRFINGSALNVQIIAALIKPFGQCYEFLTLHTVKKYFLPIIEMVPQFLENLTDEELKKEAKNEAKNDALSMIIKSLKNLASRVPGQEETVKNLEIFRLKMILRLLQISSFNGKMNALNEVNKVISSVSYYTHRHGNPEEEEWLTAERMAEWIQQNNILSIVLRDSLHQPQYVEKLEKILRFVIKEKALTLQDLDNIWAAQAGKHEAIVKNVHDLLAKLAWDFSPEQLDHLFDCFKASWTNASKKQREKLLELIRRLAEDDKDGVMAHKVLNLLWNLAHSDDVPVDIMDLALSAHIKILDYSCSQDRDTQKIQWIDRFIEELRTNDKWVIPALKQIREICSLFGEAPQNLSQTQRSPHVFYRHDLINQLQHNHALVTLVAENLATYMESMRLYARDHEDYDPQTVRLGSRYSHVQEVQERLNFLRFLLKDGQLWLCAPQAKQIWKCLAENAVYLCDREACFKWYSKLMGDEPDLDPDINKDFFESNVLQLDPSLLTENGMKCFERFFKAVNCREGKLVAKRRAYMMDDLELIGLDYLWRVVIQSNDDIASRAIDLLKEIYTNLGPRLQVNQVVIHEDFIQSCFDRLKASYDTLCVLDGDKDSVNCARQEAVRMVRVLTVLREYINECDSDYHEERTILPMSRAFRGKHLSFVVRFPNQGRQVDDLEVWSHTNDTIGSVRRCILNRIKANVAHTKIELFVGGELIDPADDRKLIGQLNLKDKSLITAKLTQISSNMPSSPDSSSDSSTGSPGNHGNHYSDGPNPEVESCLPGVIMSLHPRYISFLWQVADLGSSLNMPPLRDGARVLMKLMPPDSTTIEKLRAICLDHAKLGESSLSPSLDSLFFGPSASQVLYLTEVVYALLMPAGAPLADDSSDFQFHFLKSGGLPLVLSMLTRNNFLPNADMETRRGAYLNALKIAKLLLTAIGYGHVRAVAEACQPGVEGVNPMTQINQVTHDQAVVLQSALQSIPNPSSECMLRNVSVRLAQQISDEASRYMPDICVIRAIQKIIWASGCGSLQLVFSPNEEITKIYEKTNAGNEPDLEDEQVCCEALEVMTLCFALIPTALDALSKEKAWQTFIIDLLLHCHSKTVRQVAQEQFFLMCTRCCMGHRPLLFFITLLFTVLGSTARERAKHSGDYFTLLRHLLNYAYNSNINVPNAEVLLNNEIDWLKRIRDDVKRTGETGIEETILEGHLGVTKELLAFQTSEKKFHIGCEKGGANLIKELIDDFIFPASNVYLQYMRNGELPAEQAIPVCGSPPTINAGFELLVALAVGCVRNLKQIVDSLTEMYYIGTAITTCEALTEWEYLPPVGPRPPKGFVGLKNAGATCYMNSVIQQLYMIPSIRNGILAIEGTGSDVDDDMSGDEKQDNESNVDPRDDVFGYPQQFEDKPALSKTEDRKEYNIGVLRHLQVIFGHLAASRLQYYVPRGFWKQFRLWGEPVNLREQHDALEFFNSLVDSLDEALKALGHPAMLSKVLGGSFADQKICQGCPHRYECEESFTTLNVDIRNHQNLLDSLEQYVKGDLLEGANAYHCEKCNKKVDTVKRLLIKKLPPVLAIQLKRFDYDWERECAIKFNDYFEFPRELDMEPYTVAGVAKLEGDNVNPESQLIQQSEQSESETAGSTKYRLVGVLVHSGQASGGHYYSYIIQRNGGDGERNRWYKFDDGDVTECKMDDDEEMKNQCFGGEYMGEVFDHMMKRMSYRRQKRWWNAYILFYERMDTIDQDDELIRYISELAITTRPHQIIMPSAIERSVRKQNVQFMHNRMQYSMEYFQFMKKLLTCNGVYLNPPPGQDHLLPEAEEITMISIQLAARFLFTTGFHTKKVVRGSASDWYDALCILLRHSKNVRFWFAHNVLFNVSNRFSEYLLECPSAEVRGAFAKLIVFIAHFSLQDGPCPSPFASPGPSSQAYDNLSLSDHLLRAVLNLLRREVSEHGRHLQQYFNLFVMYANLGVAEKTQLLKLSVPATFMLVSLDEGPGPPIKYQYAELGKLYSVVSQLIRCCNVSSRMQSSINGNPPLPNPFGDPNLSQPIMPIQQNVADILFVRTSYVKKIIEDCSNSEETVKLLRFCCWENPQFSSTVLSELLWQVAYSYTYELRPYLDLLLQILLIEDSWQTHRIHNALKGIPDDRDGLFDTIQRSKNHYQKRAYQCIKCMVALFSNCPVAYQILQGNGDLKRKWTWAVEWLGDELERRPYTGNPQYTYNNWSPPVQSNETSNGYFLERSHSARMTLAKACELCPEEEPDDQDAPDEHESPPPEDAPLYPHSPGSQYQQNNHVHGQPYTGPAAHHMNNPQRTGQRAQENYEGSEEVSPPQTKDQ
Chain of UniProt O00487 (O00487 whole entry): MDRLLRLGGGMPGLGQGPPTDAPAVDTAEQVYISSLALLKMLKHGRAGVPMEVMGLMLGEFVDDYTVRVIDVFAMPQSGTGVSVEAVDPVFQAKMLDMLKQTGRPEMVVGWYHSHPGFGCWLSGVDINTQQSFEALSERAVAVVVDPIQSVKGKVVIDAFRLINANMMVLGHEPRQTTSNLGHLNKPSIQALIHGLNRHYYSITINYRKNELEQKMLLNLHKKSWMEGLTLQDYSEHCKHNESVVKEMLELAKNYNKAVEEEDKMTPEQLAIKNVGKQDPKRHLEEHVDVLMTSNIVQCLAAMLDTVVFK
Chain of USP46 (P62068 whole entry): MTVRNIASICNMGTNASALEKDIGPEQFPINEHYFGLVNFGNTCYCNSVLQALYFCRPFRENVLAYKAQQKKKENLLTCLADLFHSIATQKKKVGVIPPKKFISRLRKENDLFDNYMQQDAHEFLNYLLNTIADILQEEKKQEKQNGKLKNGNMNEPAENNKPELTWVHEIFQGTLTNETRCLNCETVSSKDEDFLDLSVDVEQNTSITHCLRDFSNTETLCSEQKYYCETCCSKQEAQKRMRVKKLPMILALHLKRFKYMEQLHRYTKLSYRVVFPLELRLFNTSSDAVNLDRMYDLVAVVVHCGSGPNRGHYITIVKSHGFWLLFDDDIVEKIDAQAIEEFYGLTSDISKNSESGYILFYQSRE

O=C(CCl)NCC1(c2ccccc2)CC1
inactive: [1] -0.475 | [2] 0.0609 | [3] -0.388 | [4] -0.502 | [5] 0.023 | [6] 0.574 | [7] -0.075 | [8] -0.144 | [9] -0.121 | [10] -0.00244

O=C(CCl)N1CCC(c2ccn[nH]2)C1 (stereo not given)
inactive: [1] -0.237 | [2] -0.0632 | [3] -0.0366 | [4] -0.675 | [5] -0.0093 | [6] -0.0323 | [7] -0.384 | [8] -0.487 | [9] -0.391 | [10] 0.0518

O=C(CCl)N1CCOCCC1c1ccccc1 (stereo not given)
inactive: [1] 0.345 | [2] -0.0581 | [3] -0.596 | [4] 0.0099 | [5] 0.135 | [6] 0.504 | [7] -0.526 | [8] -0.109 | [9] -0.168 | [10] -0.00106
